Measurements from PubChem BioAssay AID588591 (National Center for Advancing Translational Sciences (NCATS), 2011).
Among all 390,000 compounds or so, about 4,700 (1.2%) were called active. Inconclusive results (about 4%) are left out. This is one part of a sample in which actives are shown more often than they occur. A number with no mark means an inactive call. The call rests on the fitted dose curve; in most records, active means well fitted inhibition curve with a large enough effect; inconclusive means small, poorly fitted or top-dose-only effect, or another doubt; inactive means no such curve, though single readings can be large or run the other way.

The molecules below were run against DNA polymerase eta (Homo sapiens) (UniProt Q9Y253) (assay: qHTS for Inhibitors of Polymerase Eta). Details: recombinant Pol eta, fluorescent DNA replication assay; series mostly up to 114 µM; activity change, negative = inhibition: at the top concentration.
DNA polymerase eta (Homo sapiens), sequence (Q9Y253 whole entry, looked up): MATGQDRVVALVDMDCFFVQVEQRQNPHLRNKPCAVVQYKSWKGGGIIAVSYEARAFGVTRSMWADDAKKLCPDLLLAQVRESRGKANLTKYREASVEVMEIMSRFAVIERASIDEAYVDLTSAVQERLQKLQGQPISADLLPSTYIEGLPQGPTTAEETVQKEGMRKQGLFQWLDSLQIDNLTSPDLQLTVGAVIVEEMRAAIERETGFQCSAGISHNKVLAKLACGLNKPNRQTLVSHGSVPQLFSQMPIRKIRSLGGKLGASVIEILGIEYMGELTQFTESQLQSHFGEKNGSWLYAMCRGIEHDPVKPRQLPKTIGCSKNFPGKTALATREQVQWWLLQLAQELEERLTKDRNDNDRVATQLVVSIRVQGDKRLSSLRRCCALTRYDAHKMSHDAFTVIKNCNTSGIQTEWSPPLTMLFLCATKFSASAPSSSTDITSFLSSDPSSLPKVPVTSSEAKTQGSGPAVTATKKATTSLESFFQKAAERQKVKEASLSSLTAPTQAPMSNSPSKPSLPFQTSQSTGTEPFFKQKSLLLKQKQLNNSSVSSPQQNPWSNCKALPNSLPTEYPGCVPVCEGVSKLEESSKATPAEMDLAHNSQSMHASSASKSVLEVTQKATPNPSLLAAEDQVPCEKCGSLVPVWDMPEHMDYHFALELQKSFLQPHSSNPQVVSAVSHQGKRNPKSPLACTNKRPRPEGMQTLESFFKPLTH
Method in brief: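 Pol eta at 10 nM preincubated with compounds 15 min at room temperature; reaction started with fluorescent substrate (50 nM final) and read kinetically at 0 and 10 min.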
On the % scale 0 is the no-effect control and ±100 the full control effect; potency means the concentration at half of the fitted maximal effect.

SMILES | activity change, negative = inhibition | Potency
O=c1cc(-c2ccccc2)[nH]c2nc(Cl)ccc12 | -5.32% [at 57.1 µM] | –
O=C(CCNC(=O)c1ccc([N+](=O)[O-])cc1)Nc1ccccc1N1CCOCC1 | -11% | –
CS(=O)(=O)c1ccc2c(c1)SC1=NC(=O)/C(=C/c3ccco3)C(=N)N12 | – | 3.16 µM (active)
CSc1nc(-c2ccccc2Cl)nc2c1Cc1c(CO)cnc(C)c1O2 | -2.32% | –
CCC(C)OC(=O)C(C)Oc1ccc(-c2ccccc2)cc1 (stereo not drawn) | -10.5% | –
COCCSc1nnc(NC(=O)c2cc(OC)c(OC)cc2[N+](=O)[O-])s1 | 1.04% | –
Cc1ccc(C)c(N2CCN(C(=O)Cn3ncc4c(=O)oc5ccc(C)cc5c43)CC2)c1 | -18.5% | –
COc1ccc(CC(=O)Nc2ccc(-c3nc4ccccc4s3)c(C)c2)cc1 | -9.77% | –
N#Cc1ccccc1CN1C(=O)S/C(=C/c2cccn2-c2cccc(C(=O)O)c2)C1=O | – | 3.16 µM (active)
Cc1ccc(NS(=O)(=O)c2ccc3c(c2)n(C)c(=O)c(=O)n3C)c(C)c1 | -4.89% | –
COc1ccc(/C=C/C(=O)c2cc(Br)ccc(=O)c2O)cc1 | – | 31.6 µM (active)
COc1ccccc1N1CCN(CCCNC(=O)c2cnn(-c3ccccc3Cl)c2C2CCN(C(=O)OC(C)(C)C)CC2)CC1 | -19.7% | –
C#CCOCCOCCOCCNc1nc(N2CCN(C(=O)C([C@@H](C)CC)n3cc(C(N)COC(=O)C(F)(F)F)nn3)CC2)nc(N2CCN(C(=O)[C@H](Cc3ccc(O)cc3)n3cc(C(N)[C@H](C)CC)nn3)CC2)n1 (stereo partly drawn) | -12% | –
O=C(CCS(=O)(=O)c1cc(Br)cc2c1N(C(=O)C1CC1)CC2)Nc1ccc(Br)cc1F | 4.1% | –
COc1cc(CCC(=O)OCC(=O)Nc2cccc(S(N)(=O)=O)c2)cc(OC)c1OC | -22.8% | –
Cc1ccc2oc(=O)c3cnn(CC(=O)N4CCN(c5cccc(Cl)c5)CC4)c3c2c1 | -17.3% | –
COc1ccccc1NC(=O)CN1C(=O)c2ccccc2Sc2ccc(C(=O)N3CCCC3)cc21 | – | 79.4 µM (active)
C=CCn1c(=S)[nH]c2scc(-c3ccco3)c2c1=O | – | 17.8 µM (active)
COC(=O)C1=C(C)NC2=C(C(=O)c3ccccc32)C1c1ccc(-c2ccc(C(=O)O)cc2)o1 (stereo not drawn) | – | 31.6 µM (active)
CC(=O)Nc1ccc(S(=O)(=O)Nc2ccc(-c3ccc4nnc(C)n4n3)cc2)cc1 | -16.5% | –
Cc1cc(C)c2oc(C(=O)Nc3ccc(S(=O)(=O)N4CCCCCC4)cc3)cc(=O)c2c1 | -9.78% | –

SMILES | activity change, negative = inhibition | Potency
Cc1ccc(Nc2c(-c3ccc(C)cc3)nc3cnccn23)cc1 | -24.9% | –
Cc1ccc(OCC(=O)Nc2ccc(OCc3cc(=O)n4c(C)csc4n3)cc2)cc1C | -20.4% | –
CCc1cccc(NC(=O)c2cnc(N3CCOCC3)c3ccccc23)c1 | -24.7% | –
CCCN1C(=O)C(O)(CC(=O)c2ccc(CC)cc2)c2cc(Br)ccc21 (stereo not drawn) | -2.45% | –
O=C(CCSCc1cccc(F)c1)NCc1ccccc1 | 11.9% | –
COCCNc1ncnc2c1c(-c1ccccc1)cn2-c1ccc(C)c(Cl)c1 | -3.31% | –
COc1ccc(SCc2cc(=O)c3ccc(C)c(C)c3[nH]2)cc1 | -3.7% | –
CCOc1ccccc1N(CC)C(=O)c1cc2ccc3cccnc3c2[nH]1 | -2.25% | –
CC1CN(C(=O)N2CCC(C(=O)NCc3cccs3)CC2)c2ccccc2O1 (stereo not drawn) | -18.7% | –
Cc1cc(C(=O)COc2ccccc2[N+](=O)[O-])c(C)n1-c1cccc(S(=O)(=O)N2CCOCC2)c1 | -19% | –
COc1ccc(N2CCN(Cc3nc4c(c(=O)[nH]c(=O)n4C)n3Cc3ccc(Cl)cc3)CC2)cc1 | -7.52% | –
CCOC(=O)c1ccc(CN(Cc2ccccc2)S(=O)(=O)c2ccc(Cl)cc2)cc1 | -2.81% | –
COC(=O)c1sccc1S(=O)(=O)N(CC(=O)Nc1ccc(C)c(F)c1)c1ccc(C)c(C)c1 | -16.4% | –
COc1cc(Cl)c(NC(=O)C(NS(=O)(=O)c2cccs2)C(C)C)c(OC)c1 (stereo not drawn) | -6.74% | –
COc1ccc(-n2ccnc(NCCc3ccc(Cl)cc3)c2=O)cc1OC | -18.9% | –
O=C(N/N=C/c1cccc([N+](=O)[O-])c1)C1CC(=O)N(c2ccc(Br)cc2)C1 (stereo not drawn) | -13.8% | –
CCCc1nn2c(=O)cc(COC(=O)c3ccc(NC(=O)C(C)Oc4ccccc4)cc3)nc2s1 (stereo not drawn) | -0.486% | –
O=C(Nc1ccc(-c2ccc3nncn3n2)cc1)C1CCCCC1 | -13.9% | –
O=C(CC1CCCCC1)NCc1ccco1 | -2.88% | –
CCOC(=O)C1CCCN(C(=O)c2ccc(CS(=O)(=O)c3ccc(Br)cc3)o2)C1 (stereo not drawn) | -7.23% | –
CCOC(=O)C1=C(c2ccc(OC)cc2)C(=O)c2ccccc2C1=O | – | 89.1 µM (active)

SMILES | activity change, negative = inhibition | Potency
COc1ccc(/C=C/c2noc(-c3ccccc3O)n2)cc1OC | -0.332% | –
COc1ccccc1N1CC(C(=O)Nc2nnc(SCC(=O)NC(C)C)s2)CC1=O (stereo not drawn) | 4.61% | –
Cc1nn(-c2ccc(F)cc2)c(-n2cccc2)c1C(=O)N1CCN(c2ccccc2)CC1 | -19.6% | –
Cn1nc(-c2ccccc2)c(-c2ccccc2)c(C(=O)Nc2ccc(S(N)(=O)=O)cc2)c1=O | -13.8% | –
O=C(NCCCO)C(=O)Nc1c2c(nn1-c1ccc(F)cc1)CSC2 | -15.2% | –
COc1ccc(OCC(=O)Nc2cccc(C(=O)OCc3cc(=O)n4nc(C)sc4n3)c2)cc1 | -20.5% | –
Cc1ccc(C(=O)Nc2cc3c(cc2N2CCCC2)n(C)c(=O)c(=O)n3C)cc1 | 2.99% | –
C=CCC1=C/C(=C\c2c(N)n3nc(CC(=O)N4CCOCC4)sc3nc2=O)C=C(OC)C1=O | – | 31.6 µM (active)
CN(Cc1ccco1)S(=O)(=O)c1nnc(NC(=O)c2ccccc2)s1 | -18.2% | –
CCc1cc(C(=O)Nc2nnc(C3CC3)s2)sc1C | – | 50.1 µM (active)
Cc1ccc(-c2cc(N)n(Cc3cccc(Cl)c3)n2)cc1 | -15.5% | –
CSc1ccc(CCNC(=O)c2cnn(-c3ccccc3)c2-n2cccc2)cc1 | -21.5% | –
Oc1c(C(c2ccccc2Cl)N2CCOCC2)sc2nc(-c3ccco3)nn12 (stereo not drawn) | -7.9% | –
Cc1ccc(N=C2NC(=O)/C(=C/C=C/c3ccco3)S2)cc1C | – | 8.91 µM (active)
CC(=O)c1ccc(S(=O)(=O)N2CCN(C(=O)/C=C/c3ccc4ccccc4n3)CC2)cc1 | – | 39.8 µM (active)
COc1ccc2c(c1)Cc1sc(NC(=O)c3ccccc3Br)nc1-2 | -17.5% | –
CC(C)CN(CC(C)C)C(=O)CN1c2cccc3cccc(c23)S1(=O)=O | -9.58% | –
C=CCC1(C#N)C(=S)NC(C)=C(C(=O)OCC)C1c1ccccc1 (stereo not drawn) | -9.51% | –
Cc1ccccc1-c1nc2scc(CCNC(=O)C(=O)Nc3ccc(F)cc3F)n2n1 | -18.1% | –
COc1ccc(S(=O)(=O)/N=C2\C=C(NS(=O)(=O)c3ccccc3)C(=O)c3ccccc32)cc1 | – | 22.4 µM (active)
COc1ccccc1Cc1nc2ccccc2nc1SCC(=O)N1CCCc2ccccc21 | 6.87% | –
